Calls of active or inactive are those of the source. Rule for the calls: active = hit-call score of the fitted dose curve at least 0.9, where 1 is the maximum; inactive = score below 0.9.

The nature of this assay: ATG_RORE_CIS: Attagene CIS-FACTORIAL HepG2 Assay for human RAR-related Orphan Receptor Element (RORE) (AID 2282959). To be noted: HepG2 Attagene cis-factorial RORE reporter, mRNA; actives raise or lower the signal. The method, then: ATG_CIS is a cell-based, multiplexed-readout assay that uses HepG2, a human liver cell line, with measurements taken at 24 hours after chemical dosing in a 24-well plate.ATG_RORE_CIS is one of 52 assay component(s) measured or calculated from the ATG_CIS assay. It is designed to make measurements of mRNA induction, a form of inducible reporter, as detected with fluorescence intensity signals by Reverse transcription polymerase chain reaction (RT-PCR) and Capillary electrophoresis technology.Data from the assay component ATG_RORE_CIS was analyzed into 1 assay endpoint. This assay endpoint, ATG_RORE_CIS, was analyzed with bidirectional fitting relative to DMSO as the negative control and baseline of activity. Using a type of inducible reporter, measures of mRNA for gain or loss-of-signal activity can be used to understand the reporter gene at the transcription factor-level as they relate to the gene RORA and RORB and RORC. Furthermore, this assay endpoint can be referred to as a primary readout, because this assay has produced multiple assay endpoints where this one serves a reporter gene function. To generalize the intended target to other relatable targets, this assay endpoint is annotated to the nuclear receptor intended target family, where the subfamily is orphan.
Human liver HepG2 cells are transiently transfected with multiple reporter transcription units (MRTUs) in 6-well plates using FuGene 6 reagent (Roche; 3 ml FuGene/1 mg DNA). The MRTU constructs are regulated by a cis-regulating element (promoter). […] A major difference between the CIS and TRANS system is that in CIS activities of endogenous TFs are measured, whereas the TRANS assay evaluates changes in activities of exogenous, chimeric NR-Gal4 proteins. […] At the end of 24 hour incubation, total RNA was isolated using TriZol reagent (Invitrogen). The isolated RNA is then reverse-transcribed using oligo(dT) primer and Mo-MLV reverse transcriptase (Invitrogen) with DNAse I (Ambion) treatment for 30 min. The one-tenth of the produced cDNA was amplified by PCR using Taq DNA polymerase (Invitrogen) and two reporter sequence-specific primers. The PCR products were fluorescently labeled by primer extension with 6-arboxyfluorescein (6-FAM) 5'-labeled reporter sequence-specific primer (2 min at 95 C, 20 s at 68 C and 10 min at 72 C) and these products were digested with 5U of HpaI (New England Biolabs) for 2h at 37 C. The fragments were purified using Qiaquick PCR columns (Qiagen), analyzed on an ABI 3130xL genetic analyzer (Applied Biosystems) with peak positions identified by using a set of X-rhodamine (ROX)-labeled MapMarker1000 molecular weight standards (BioVentures). The raw capillary electrophoresis data was processed using Attagraph software (Attagene).
For the compound `C=C(C)C(=O)OCCCCCCCCCCCC`, the call was inactive.
For `CC=C(C)C=CC=C(C)C`, the call was inactive.
On the same count and under the same terms, the same measure for `CCC(C)C(=O)OC` (stereo not given): “inactive”; for `O=C(Oc1ccccc1)c1ccccc1O`: “inactive”; for `Nc1ccc(C(=O)O)cc1`: “inactive”.
On the same count and under the same terms, as for `CC(C)[N+](C)(CCOC(=O)C1c2ccccc2Oc2ccccc21)C(C)C`, the entry is “inactive”.
For `C=C1C[C@H]2[C@@H]3C=C(C)C4=CC(=O)CC[C@]4(C)[C@H]3CC[C@]2(C)[C@@]1(OC(C)=O)C(C)=O`, the compound was classed as inactive.
On the same count and under the same terms, as for `CCCSSCCC`, the entry is “inactive”.
On the same count and under the same terms, as for `CC1CCC(C(C)(C)S)C(=O)C1` (stereo not given), the entry is “inactive”.
Take `C=CC(=O)OCCCCCCCCCC`: the compound was called inactive.
In the case of `CC=C(C)C(C)=O`, the compound was classed as inactive.
Still for that read-out and setting: as for `CC(C)COC(=O)CC(C(=O)OCC(C)C)S(=O)(=O)O` (stereo not given), the entry is “inactive”; as for `O=C1CCCCC1C1CCCCC1` (stereo not given), “inactive”.
Still for that read-out and setting: the same measure for `CCCC(C)C(=O)OCC` (stereo not given): “inactive”.
As for `CCCCC(CC)COS(=O)(=O)O` (stereo not given), the result was inactive.
The same measure, in the same setting: the same measure for `CC(=O)C(C)C`: “inactive”.
Regarding `O=C(O)c1cc(O)c2ccccc2c1O`, the compound was classed as inactive.
In the case of `Clc1cc(Cl)c(Cl)c(Cl)c1Cl`, the result was inactive.
For `Oc1c(Cl)cc(Cl)c(Cl)c1Cl`, the AC50 was 43.4 µM (active).
`CCOC(=O)CC(=O)c1ccccc1`: the result was inactive.
Still for that read-out and setting: the same measure for `Fc1ccc(Br)cc1`: “inactive”; for `CCCC/C=C/C=C\C=O`: “inactive”.
The same measure, in the same setting: the same measure for `COC(=O)c1ccccc1C`: “inactive”; for `c1ccc(Nc2cccc3ccccc23)cc1`: “inactive”; for `CC(C)OC(=O)c1ccccc1`: “inactive”.
With `Oc1ccc(/C=C/c2cc(O)cc(O)c2)cc1`, the outcome was inactive.
Still for that read-out and setting: the same measure for `CC(=O)CCC=C(C)C`: “inactive”.
Same read-out and setting: as for `CC1=CC(C)C(C=O)CC1` (stereo not given), the entry is “inactive”; as for `CCCC(CC)c1ccccc1` (stereo not given), “inactive”.
Same read-out and setting: as for `O=C(OCc1ccccc1)c1ccc(O)cc1`, the entry is “inactive”; as for `CCCCNS(=O)(=O)c1ccc(C)cc1`, “inactive”.
Regarding `CC(=O)CCC1=C(C)CCCC1(C)C`, the outcome was inactive.
Turning to `CC=CC(=O)OCC(C)C`, the call was inactive.
Same read-out and setting: the same measure for `COc1nccnc1CC(C)C`: “inactive”; for `CCCCCCCCCCCCCc1ccccc1`: “inactive”.
With `CCCCCCCO`, the result was inactive.
The same measure, in the same setting: as for `CCCCCCCCCC(C)=O`, the entry is “inactive”.
For `O=C(Cl)c1c(Cl)c(Cl)c(C(=O)Cl)c(Cl)c1Cl`, the compound was called inactive.
`CC12CCC(CC1)C(C)(C)O2`: the compound was classed as inactive.
On to `C=CCOC(=O)c1ccc(C(=O)OCC=C)c(C(=O)OCC=C)c1`, for which the AC50 is 32.5 µM (active).

Values taken from PubChem BioAssay (EPA / NIEHS).
